The other results are listed elsewhere or left out. Values without a mark were called inactive. Cut-off read from the data, not from the text of the source: active = activation above about 21%; inactive = the rest.
Molecular target: Sphingosine 1-phosphate receptor 1 (Homo sapiens) (UniProt P21453)
Test: activation of human S1P1 receptor – cell-based, counter-screen for S1P4 agonist project (AID 1563);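 note: 0% = vehicle wells and 100% = reference agonist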
Details: S1P1 agonist cell-based assay, at 4.98 µM, active compounds read high

Sequence of Sphingosine 1-phosphate receptor 1 (Homo sapiens) (P21453 whole entry, looked up): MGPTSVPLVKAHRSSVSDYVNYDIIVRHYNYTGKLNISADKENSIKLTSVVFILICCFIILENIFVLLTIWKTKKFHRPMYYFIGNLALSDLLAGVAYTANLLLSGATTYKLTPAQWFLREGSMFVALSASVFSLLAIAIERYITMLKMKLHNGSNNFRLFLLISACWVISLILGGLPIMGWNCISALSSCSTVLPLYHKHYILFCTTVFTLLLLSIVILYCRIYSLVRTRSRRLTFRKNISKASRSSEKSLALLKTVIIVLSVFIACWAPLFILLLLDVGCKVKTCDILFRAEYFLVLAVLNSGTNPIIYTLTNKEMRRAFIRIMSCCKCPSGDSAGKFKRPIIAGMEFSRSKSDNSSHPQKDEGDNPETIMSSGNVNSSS

`CC(C)N(CC#CCC1(O)c2ccccc2-c2ccccc21)C(C)C` gave an activation of 1.18%.
